Laboratory results published in ChEMBL document CHEMBL1961873, “Compounds: GSK PKIS; Assays: Nanosyn kinase panel” (2012).

Legend:
[1] = tested on: Tyrosine-protein kinase ABL1 (Homo sapiens), P00519 [T315I]; conditions: at 1 µM
[2] = tested on: Tyrosine-protein kinase ABL1 (Homo sapiens), P00519 [Y253F]; conditions: at 0.1 µM
[3] = tested on: Tyrosine-protein kinase ABL1 (Homo sapiens), P00519 [Y253F]; conditions: at 1 µM
[4] = target: Tyrosine-protein kinase ABL1 (Homo sapiens) (UniProt P00519); conditions: at 0.1 µM
[5] = target: Tyrosine-protein kinase ABL1 (Homo sapiens) (UniProt P00519); conditions: at 1 µM
[6] = target: ALK tyrosine kinase receptor (Homo sapiens) (UniProt Q9UM73); conditions: at 0.1 µM
ALK tyrosine kinase receptor (Homo sapiens), sequence (Q9UM73 19-1620 limits assumed): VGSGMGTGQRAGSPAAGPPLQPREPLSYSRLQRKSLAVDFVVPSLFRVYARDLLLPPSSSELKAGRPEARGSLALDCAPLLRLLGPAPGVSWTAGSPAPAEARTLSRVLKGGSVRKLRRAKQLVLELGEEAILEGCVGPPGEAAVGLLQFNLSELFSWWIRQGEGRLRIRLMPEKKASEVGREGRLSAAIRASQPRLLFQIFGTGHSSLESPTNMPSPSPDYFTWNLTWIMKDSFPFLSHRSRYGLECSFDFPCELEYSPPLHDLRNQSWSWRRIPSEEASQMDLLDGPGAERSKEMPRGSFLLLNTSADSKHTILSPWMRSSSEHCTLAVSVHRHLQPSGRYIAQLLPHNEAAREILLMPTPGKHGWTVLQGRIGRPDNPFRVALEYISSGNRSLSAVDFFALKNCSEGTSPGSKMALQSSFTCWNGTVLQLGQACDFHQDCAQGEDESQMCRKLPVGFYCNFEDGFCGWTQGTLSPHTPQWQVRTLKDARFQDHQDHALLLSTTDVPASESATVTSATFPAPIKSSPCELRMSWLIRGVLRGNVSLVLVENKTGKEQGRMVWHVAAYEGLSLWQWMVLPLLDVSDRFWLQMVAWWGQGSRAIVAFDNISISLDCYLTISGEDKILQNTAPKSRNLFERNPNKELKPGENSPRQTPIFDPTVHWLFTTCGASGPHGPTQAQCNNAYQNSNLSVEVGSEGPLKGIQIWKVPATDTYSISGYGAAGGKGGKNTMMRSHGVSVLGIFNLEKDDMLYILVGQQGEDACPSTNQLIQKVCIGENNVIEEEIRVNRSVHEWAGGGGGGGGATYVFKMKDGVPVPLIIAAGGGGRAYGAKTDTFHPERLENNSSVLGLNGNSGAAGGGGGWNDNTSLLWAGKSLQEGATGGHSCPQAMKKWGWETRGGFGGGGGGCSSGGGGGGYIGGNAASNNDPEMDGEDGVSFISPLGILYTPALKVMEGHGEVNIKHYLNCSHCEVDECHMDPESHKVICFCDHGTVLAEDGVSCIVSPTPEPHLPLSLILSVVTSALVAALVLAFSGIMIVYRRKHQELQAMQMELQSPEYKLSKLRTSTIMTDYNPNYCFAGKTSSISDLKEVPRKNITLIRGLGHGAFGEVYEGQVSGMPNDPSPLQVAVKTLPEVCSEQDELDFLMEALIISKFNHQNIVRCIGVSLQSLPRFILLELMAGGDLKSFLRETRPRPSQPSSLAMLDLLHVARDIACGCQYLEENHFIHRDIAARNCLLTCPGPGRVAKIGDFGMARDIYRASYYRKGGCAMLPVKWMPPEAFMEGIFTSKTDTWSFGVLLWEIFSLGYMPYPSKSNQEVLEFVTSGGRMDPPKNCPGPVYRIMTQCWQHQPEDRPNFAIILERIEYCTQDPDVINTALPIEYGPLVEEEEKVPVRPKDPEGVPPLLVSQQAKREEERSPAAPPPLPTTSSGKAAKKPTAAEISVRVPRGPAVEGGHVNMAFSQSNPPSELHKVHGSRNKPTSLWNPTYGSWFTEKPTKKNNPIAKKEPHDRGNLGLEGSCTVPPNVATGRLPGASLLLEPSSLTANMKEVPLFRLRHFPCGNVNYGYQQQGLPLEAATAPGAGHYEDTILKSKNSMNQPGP

[7] = target: ALK tyrosine kinase receptor (Homo sapiens) (UniProt Q9UM73); conditions: at 1 µM
[8] = target: Tyrosine-protein kinase ABL2 (Homo sapiens) (UniProt P42684); conditions: at 0.1 µM
Tyrosine-protein kinase ABL2 (Homo sapiens), sequence (P42684 whole entry): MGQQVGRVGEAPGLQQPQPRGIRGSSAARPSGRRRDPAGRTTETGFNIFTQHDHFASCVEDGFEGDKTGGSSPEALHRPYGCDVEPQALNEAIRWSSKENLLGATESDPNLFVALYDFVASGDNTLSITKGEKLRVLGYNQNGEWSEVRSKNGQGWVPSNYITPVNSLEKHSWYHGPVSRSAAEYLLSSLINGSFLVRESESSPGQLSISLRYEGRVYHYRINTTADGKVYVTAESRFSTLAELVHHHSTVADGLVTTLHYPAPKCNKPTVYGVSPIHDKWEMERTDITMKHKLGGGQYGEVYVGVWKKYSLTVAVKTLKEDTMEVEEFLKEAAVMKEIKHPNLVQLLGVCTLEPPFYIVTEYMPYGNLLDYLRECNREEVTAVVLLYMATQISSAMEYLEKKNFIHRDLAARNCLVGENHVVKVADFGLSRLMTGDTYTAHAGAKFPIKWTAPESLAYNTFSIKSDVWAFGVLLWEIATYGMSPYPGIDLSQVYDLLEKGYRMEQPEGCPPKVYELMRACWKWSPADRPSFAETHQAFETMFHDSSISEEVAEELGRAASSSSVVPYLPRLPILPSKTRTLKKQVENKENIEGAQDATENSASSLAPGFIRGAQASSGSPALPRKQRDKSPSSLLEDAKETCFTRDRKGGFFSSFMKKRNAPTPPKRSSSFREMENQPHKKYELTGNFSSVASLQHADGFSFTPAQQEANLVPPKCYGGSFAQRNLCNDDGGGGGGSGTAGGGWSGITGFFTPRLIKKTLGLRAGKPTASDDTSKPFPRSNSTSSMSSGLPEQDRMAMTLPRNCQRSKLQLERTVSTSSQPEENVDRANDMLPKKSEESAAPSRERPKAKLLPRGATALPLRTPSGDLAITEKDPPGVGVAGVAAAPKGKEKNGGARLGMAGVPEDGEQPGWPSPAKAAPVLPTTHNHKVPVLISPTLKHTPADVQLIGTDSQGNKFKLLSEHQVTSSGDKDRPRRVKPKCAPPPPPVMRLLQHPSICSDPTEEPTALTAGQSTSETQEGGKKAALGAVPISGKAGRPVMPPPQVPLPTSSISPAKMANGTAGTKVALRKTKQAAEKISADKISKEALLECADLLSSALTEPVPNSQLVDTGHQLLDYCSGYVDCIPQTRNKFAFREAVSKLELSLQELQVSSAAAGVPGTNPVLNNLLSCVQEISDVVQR

[9] = target: Tyrosine-protein kinase ABL2 (Homo sapiens) (UniProt P42684); conditions: at 1 µM
[10] = target: Tyrosine-protein kinase receptor UFO (Homo sapiens) (UniProt P30530); conditions: at 0.1 µM
[11] = target: Tyrosine-protein kinase receptor UFO (Homo sapiens) (UniProt P30530); conditions: at 1 µM
[12] = target: Tyrosine-protein kinase Blk (Homo sapiens) (UniProt P51451); conditions: at 0.1 µM
Tyrosine-protein kinase Blk (Homo sapiens), sequence (P51451 2-505 limits assumed): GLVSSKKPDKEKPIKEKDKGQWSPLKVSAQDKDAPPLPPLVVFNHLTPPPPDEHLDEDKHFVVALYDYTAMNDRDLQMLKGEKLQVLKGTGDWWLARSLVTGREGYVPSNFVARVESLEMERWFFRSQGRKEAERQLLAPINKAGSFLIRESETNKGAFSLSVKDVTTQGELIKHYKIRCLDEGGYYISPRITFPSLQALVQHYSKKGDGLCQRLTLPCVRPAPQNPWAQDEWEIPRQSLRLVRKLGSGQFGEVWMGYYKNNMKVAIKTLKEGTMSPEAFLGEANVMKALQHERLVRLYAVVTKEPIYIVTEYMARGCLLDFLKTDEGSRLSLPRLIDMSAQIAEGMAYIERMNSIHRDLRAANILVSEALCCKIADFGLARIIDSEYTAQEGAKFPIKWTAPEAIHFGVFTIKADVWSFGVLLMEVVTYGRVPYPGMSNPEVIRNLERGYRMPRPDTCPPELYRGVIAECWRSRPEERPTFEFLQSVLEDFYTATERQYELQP

[13] = target: Tyrosine-protein kinase Blk (Homo sapiens) (UniProt P51451); conditions: at 1 µM
[14] = target: T1, Cytoplasmic tyrosine-protein kinase BMX (Homo sapiens) (UniProt P51813); conditions: at 0.1 µM
T1 sequence (whole entry): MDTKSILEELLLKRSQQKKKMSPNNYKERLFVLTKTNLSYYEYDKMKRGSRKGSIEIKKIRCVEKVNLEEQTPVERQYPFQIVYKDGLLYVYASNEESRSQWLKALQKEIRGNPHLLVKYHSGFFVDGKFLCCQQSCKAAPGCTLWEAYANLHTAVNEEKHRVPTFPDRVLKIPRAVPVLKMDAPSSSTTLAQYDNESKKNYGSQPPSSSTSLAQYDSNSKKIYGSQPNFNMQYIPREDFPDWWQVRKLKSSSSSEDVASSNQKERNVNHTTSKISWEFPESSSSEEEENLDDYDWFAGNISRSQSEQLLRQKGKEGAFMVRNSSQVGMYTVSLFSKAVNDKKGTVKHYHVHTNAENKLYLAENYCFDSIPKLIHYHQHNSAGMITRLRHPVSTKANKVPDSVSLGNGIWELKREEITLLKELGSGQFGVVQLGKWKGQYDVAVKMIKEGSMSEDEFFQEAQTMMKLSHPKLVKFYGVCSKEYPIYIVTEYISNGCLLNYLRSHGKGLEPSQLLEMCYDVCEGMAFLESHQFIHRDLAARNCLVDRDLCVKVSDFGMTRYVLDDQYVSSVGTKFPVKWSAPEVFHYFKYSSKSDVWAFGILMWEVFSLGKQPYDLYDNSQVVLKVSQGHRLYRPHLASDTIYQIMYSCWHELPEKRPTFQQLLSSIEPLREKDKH

[15] = target: T1, Cytoplasmic tyrosine-protein kinase BMX (Homo sapiens); conditions: at 1 µM
[16] = target: Protein-tyrosine kinase 6 (Homo sapiens) (UniProt Q13882); conditions: at 0.1 µM
Protein-tyrosine kinase 6 (Homo sapiens), sequence (Q13882 whole entry, looked up): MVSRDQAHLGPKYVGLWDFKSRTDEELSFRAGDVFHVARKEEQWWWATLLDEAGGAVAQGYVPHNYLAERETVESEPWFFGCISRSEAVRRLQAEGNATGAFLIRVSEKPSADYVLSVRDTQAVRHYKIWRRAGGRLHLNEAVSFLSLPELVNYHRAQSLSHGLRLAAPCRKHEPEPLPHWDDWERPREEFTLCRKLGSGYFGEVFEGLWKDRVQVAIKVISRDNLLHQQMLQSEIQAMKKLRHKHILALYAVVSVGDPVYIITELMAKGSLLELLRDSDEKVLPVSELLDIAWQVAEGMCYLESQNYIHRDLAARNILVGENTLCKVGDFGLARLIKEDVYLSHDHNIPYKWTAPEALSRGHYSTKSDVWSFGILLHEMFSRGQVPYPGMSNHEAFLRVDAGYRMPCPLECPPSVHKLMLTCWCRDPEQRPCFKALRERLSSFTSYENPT

[17] = target: Protein-tyrosine kinase 6 (Homo sapiens) (UniProt Q13882); conditions: at 1 µM
[18] = target: Tyrosine-protein kinase BTK (Homo sapiens) (UniProt Q06187); conditions: at 0.1 µM
Tyrosine-protein kinase BTK (Homo sapiens), sequence (Q06187 whole entry): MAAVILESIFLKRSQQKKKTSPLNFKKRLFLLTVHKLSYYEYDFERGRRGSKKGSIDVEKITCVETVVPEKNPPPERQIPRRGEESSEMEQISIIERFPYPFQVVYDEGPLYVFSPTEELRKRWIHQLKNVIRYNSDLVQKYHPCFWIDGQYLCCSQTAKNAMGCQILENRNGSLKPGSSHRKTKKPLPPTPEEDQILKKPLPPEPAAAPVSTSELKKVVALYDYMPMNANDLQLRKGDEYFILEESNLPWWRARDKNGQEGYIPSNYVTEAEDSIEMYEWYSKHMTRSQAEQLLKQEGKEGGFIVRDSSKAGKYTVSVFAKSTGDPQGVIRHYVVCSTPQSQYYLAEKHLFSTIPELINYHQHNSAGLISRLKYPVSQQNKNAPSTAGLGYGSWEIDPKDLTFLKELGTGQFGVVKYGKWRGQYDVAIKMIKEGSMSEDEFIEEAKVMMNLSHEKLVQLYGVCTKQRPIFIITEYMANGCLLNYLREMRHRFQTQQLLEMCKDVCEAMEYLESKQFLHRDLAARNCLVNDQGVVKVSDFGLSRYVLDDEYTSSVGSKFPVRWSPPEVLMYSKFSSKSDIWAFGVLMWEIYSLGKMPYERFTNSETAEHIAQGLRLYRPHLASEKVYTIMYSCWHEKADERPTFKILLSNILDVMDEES

[19] = target: Tyrosine-protein kinase BTK (Homo sapiens) (UniProt Q06187); conditions: at 1 µM
[20] = target: Tyrosine-protein kinase CSK (Homo sapiens) (UniProt P41240); conditions: at 0.1 µM;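 further: value given is the averaged percent inhibition of CSK kinase activity, from the GSK PKIS kinase inhibitor set screening panel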
Tyrosine-protein kinase CSK (Homo sapiens), sequence (P41240 2-450 limits assumed): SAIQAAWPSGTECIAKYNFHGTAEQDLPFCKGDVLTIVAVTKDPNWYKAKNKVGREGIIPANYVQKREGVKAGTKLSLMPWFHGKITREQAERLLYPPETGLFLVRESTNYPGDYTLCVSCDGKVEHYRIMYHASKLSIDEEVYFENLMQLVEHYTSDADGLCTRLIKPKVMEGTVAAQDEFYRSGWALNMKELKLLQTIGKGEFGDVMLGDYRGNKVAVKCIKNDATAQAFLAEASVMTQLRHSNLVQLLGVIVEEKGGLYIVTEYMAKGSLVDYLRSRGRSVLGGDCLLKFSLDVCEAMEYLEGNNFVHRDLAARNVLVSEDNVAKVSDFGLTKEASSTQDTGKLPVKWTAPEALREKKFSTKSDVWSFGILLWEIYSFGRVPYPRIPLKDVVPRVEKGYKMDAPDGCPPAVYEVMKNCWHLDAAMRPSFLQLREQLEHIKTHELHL

Compound	inhibition [1] [%]	inhibition [2] [%]	inhibition [3] [%]	inhibition [4] [%]	inhibition [5] [%]	inhibition [6] [%]	inhibition [7] [%]	inhibition [8] [%]	inhibition [9] [%]	inhibition [10] [%]	inhibition [11] [%]	inhibition [12] [%]	inhibition [13] [%]	inhibition [14] [%]	inhibition [15] [%]	inhibition [16] [%]	inhibition [17] [%]	inhibition [18] [%]	inhibition [19] [%]	inhibition [20] [%]
Cc1ccc(Nc2ccnc(Nc3cccc(C(N)=O)c3)n2)cc1O	39.8	80.4	94.1	56.4	79.5	-0.94	10.9	50.8	77.1	-5.49	0.42	11.8	71.2	14.1	56.7	48.9	91.5	3.4	29.1	10.8
C[C@@H](Oc1cc(-n2cnc3ccc(OCC4CCN(C)CC4)cc32)sc1C(N)=O)c1ccccc1C(F)(F)F	13.7	-1.07	1.43	0.74	2.7	1.57	20.8	0.15	3.87	3.82	12.8	1.16	14.4	-1.33	-2.09	-0.71	-4.24	0.52	-1.06	-4.98
CS(=O)(=O)CCNCc1nc(-c2ccc3ncnc(Nc4ccc(OCc5cccc(C(F)(F)F)c5)cc4)c3c2)cs1	1.2	1.32	0.85	3.97	6.56	2.68	6.49	1.49	4.56	-5.39	-2.54	1.22	4.48	3.48	5.73	-0.74	1.75	0.43	1.66	3.59
CN(C)C(=O)O[C@@H]1CN[C@@H](C#Cc2cc3ncnc(Nc4ccc(OCc5cccc(F)c5)c(Cl)c4)c3s2)C1	-0.07	1.53	3.44	1.35	6.2	1.27	1.3	1.71	8.08	-0.96	2.48	2.22	3.83	1.11	3.41	-0.15	2.41	-0.22	1.84	-1.53
Cc1ccc(NC(=O)CC2CC2)cc1-c1ccc(C(=O)NCC2CC2)cc1	2.68	5.1	5.33	6.36	8.53	1.68	3.58	8.79	7.68	-3.14	-1.55	2.42	2.73	1.08	5.01	4.58	5.79	1.4	2.39	4.41
COC(=O)Nc1nc2cc(Oc3ccc(NC(=O)Nc4cccc(Br)c4)cc3)ccc2[nH]1	44.6	7.87	16.5	6.66	19	2.06	3.65	16.1	34.4	-0.21	9.52	3.1	2.8	2.76	1.32	3.81	4.63	1.15	0.55	7.57
CS(=O)(=O)Nc1cccc(-c2ccc3c(NC(=O)C4CC4)n[nH]c3c2)c1	30.6	1.55	11.8	1.81	17.9	0.61	1.09	2.46	3.55	0.1	1.68	0.09	4.51	4.15	1.52	-1.65	-2.5	0.45	1.66	-2.14
Cc1ccc(O)cc1Nc1ccnc2ccc(S(C)(=O)=O)cc12	18.4	94.9	96.8	81.3	85.5	2.56	8.35	80.8		-7.59		42.8	91.4	76.5	93.2	95.3	103	63.8	77.3	70.3
COc1cc(/C=N/Nc2ncnc3c2cnn3C(C)C)ccc1O	47.8	37	82.2	23.3	73.7	0.72	4.12	16.7	68.5	-0.67	-0.23	4.73	45	2.71	17.1	1.02	4.8	-0.92	0.84	0.38
O=S(=O)(CCOCc1ccc(-c2ccc3ncnc(Nc4ccc(OCc5cccc(F)c5)c(Cl)c4)c3c2)o1)c1ccccc1	0.23	1.1	1.05	2.88	5.13	0.65	3.74	2.62	6.65	-0.96	1.46	-1.07	1.68	-0.56	1.08	0.18	1.77	-1.67	-1.3	1.76
Cc1cc(-c2ccccn2)cc(C)c1/C=C/c1cncc(-c2nn[nH]n2)c1	1.41	0.95	5.04	7.78	13	3.44	5.05	5.89	20.2	-5.03	-1.94	5.71	33.4	1.6	31.2	9.43	51	2.43	0.75	1.73
COc1cc2ncnc(Nc3ccc(C)c(O)c3)c2cc1OC	68.2	53.7	89.5	36.1	78.5	4.66	13.8	15.8	65.2	-6.97		7.68	49	6.28	13	17.5	65.5	0.81	15.9	5.1
CCS(=O)(=O)c1ccc(OC)c(Nc2nccc(N(C)c3ccc4c(C)n[nH]c4c3)n2)c1	15	66.4	92.3	58	78.5	4.29	12.4	42	73.9	-6.66	-3.9	15.4	67.5	3.66	23.2	18.8	79.3	2.21	27.1	1.43
NS(=O)(=O)c1cccc(-c2cc3ccncc3cc2OCc2ccccc2)c1	2.66	2.88	5.09	4.3	12.2	2.82	7.12	4.36	15.2	-7.61	-7.14	2.09	6.09	-0.13	4.21	4.43	4.64	-0.27	0.84	5.62
COc1cccc(-n2ncc3c(N/N=C/c4ccc(C)cc4)ncnc32)c1	23.2	31.8	76.1	13	62.1	12.4	22.3	64.2	40.5	-3.91	-6.6	3.17	7.15	5.21	10.6	3.4	5.43	-0.28	0.44	2.91
CN(C)C(=O)O[C@H]1CN[C@H](C#Cc2cc3ncnc(Nc4ccc(OCc5cccc(F)c5)c(Cl)c4)c3s2)C1	1.25	4.89	4.19	3.76	8.35	2.82	5.03	3.49	6.24	-3.4	-1.68	2.47	4.23	-3.39	3.3	5.52	4.14	-1.08	0.74	0.6
COc1cccc(-n2nc(C)c3c(N/N=C(\C)c4ccncc4)ncnc32)c1	-0.56	1.07	4.85	3.36	9.11	0.43	1.35	-0.17	5.82	-2.14	0.56	-0.21	1.02	1.51	3.74	-1.24	-0.15	0.11	-0.4	-0.83
Nc1nccc(-c2c(-c3ccc(F)cc3)nn3cc(C(F)(F)F)ccc23)n1	1.21	1.01	-0.43	0.6	0.4	3.84	5.16	2.16	3.62	0.67	5.17	0.6	1.08	-1.09	0.94	1.57	-4.29	0.89	0.4	-0.9
NS(=O)(=O)c1ccc(Nc2cc(-c3cccc(O)c3)n[nH]2)cc1	7.24	6.94	11.8	5.23	11.4	3.58	7.98	5.93	6.81		-5.6	3.31	6.67	-0.08	4.72	4.78	6.34	-0.39	0.41	4.63
Cc1nc(-c2ccccc2)n2nc(NCCCN3CCOCC3)ncc12	7.48	1.75	3.67	5.87	5.41	2.79	4.11	2.85	4.35	-1.08	-0.92	2.04	4.14	3.56	5.57	-2.39	2.23	0.19	0.66	-0.24
COc1cc2ncn(-c3cc(OCc4ccccc4S(C)(=O)=O)c(C#N)s3)c2cc1OC	32.6	13.8	48.8	9.66	49	4.25	9.85	4.77	18		43.5	16.6	72.3	1.45	33.1	4.42	9.89	1.87	11.8	7.28
c1ccc(Cc2nc3ccc(Nc4ncnc5ccccc45)cc3[nH]2)cc1	4.4	5.92	6.3	4.49	11.3	1.23	5.36	2.8	9.97	-5.03	-3.16	2.78	7.6	5.75	5.59	5.48	5.84	0.25	1.7	8.17
c1ccc(Nc2ncc(-c3ccccc3)o2)cc1	7.7	5.14	16.3	4.09	16.5	2.99	3.91	5.2	22.7	-3.91	-3.74	1.98	5.16	1.56	7.49	3.8	7.06	-0.11	0.49	4.22
Cc1ccc2c(-c3ccnc(Nc4ccc5c(c4)OCCO5)n3)c(-c3ccc(C(F)(F)F)cc3)nn2n1	-0.15	0.22	4.3	2.59	4.52	2.45	1.5	2.56	5	0.41	1.14	3.28	4.48		0.94	0.39	3.26	0.75	1.71	-2.99
CC(C)c1ccc(Nc2nccc(-c3cnn4ncccc34)n2)cc1	10.6	4.68	10	3.33	13.3	4.56	23.7	4.44	10.6	-4.19	0.39	1.48	4.76		5.9	3.47	6.47	-1.04	-0.53	4.27
OCc1ccc(-c2nc(-c3ccccn3)c(-c3ccc4c(c3)OCO4)[nH]2)cc1	0.39	4.74	4.83	8.07	12.3	3.63	8.19	5.94		-6.62	-3.37	3.13	5.92	-2.19	4.67	4.49	5.07	3.02	3.51	3.92
CN(C)c1cc2c(Nc3ccc4c(cnn4Cc4ccccc4)c3)ncnc2cn1	-1.27	1.19	3.05	2.46	5.43	2.86	4.13	1.06	8.48	-6.03	-3.44	3.2	22.6	3.53	20.8	5.3	29.2	1.09	9.11	6.06
